# Only some compounds are listed: those with a hit (about 8.1% of all), similar ones and a draw of the others.
# KB-3-1 tox: qHTS assay for MDR1-selective chemotherapeutics: Primary screen using the parental adenocarcinoma cell KB-3-1. KB-3-1 viability, CellTiter-Glo ATP luminescence, 72 h. Potency, µM (top dose mostly 46.1 µM), usual class: cytotoxic. hit rate 1.4% among 400,000. AID 1347075, 2019; note: % is set by controls: 0 for no effect and ±100 for the full control effect; nearly all actives have a fitted effect of over 60% in size
#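 Cytotoxicity in the drug-sensitive parental line KB-3-1 was scored as loss of CellTiter-Glo luminescence following 72 h incubation with compound. Values come from curve fitting of normalized concentration-response data.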
# SW480 rereplic: A quantitative high throughput screen for small molecules that induce DNA re-replication in SW480 colon adenocarcinoma cells; SW480 DNA re-replication, Hoechst DNA content imaging, 48 h; Potency, µM (series often up to 46.1 µM), inactives show at the highest dose re-replication activation, hits mostly activators; hit rate 1.8% among 340,000; note: % of control where 0% means no effect; nearly all actives have a fitted effect of over 55% in size
#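 Treated cells incubate 48 hr (37 C, 5% CO2), are stained 40 min with Hoechst, and nuclear fluorescence is enumerated; a rise in nuclei with high DNA signal marks re-replication.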
# KB-V1 MDR tox: qHTS assay for MDR1-selective chemotherapeutics: Primary screen using the drug-selected MDR subline cells KB-V1. Potency, µM (highest dose often 46.1 µM), usual class: cytotoxic. AID 1347076, 2019. KB-V1 MDR cells viability, CellTiter-Glo, 72 h. hit rate 3.4% among 400,000; note: % is set by controls: 0 for no effect and ±100 for the full control effect; nearly all actives have a fitted effect of over 60% in size
#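 Compound-treated KB-V1 multidrug-resistant cells, 72 h, 37 degrees C; viability by CellTiter-Glo. Fitted qHTS curves give the values.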
# ELG1 DNA repair: qHTS screen for small molecules that inhibit ELG1-dependent DNA repair in human embryonic kidney (HEK293T) cells expressing luciferase-tagged ELG1. HEK293T ELG1-luciferase reporter, luminescence, 16 h; DNA damage induced by 5-fluorouridine. Potency, µM (top dose mostly 46.1 µM), for inactives: at the top dose activity change, negative = inhibition, hits mostly inhibitors. hit rate 2.3% among 330,000; note: % is set by controls: 0 for no effect and ±100 for the full control effect; nearly all actives have a fitted effect of over 55% in size
#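 Overnight (16 hr) co-exposure of 2,000 cells/well to 5-fluorouridine and compound at 37 °C preceded detection. Luciferase was quantified via ONE-Glo luminescence; loss of signal denotes inhibition.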
# MCF10A rerep: A quantitative high throughput screen for small molecules that induce DNA re-replication in MCF 10a normal breast cells; AID 624296, 2012; Potency, µM (series often up to 46.1 µM), for inactives: at the top dose activity, positive = re-replication, most hits filed as activators; hit rate 2.9% among 350,000; MCF 10A DNA re-replication, Hoechst nuclear intensity, 48 h; note: % of control where 0% means no effect; nearly all actives have a fitted effect of over 50% in size
# * marks the source's active call; other numbers are inactive results; i = inactive; u = inconclusive; x = not tested or not shown. Calls come from the whole dose curve; as a rule, active = well fitted curve in the direction sought with a large enough effect; inconclusive = small, poorly fitted or top-dose-only effect, or another doubt; inactive = no such curve, though single readings can be large; an effect the other way counts as inactive or inconclusive. Potency is the fitted concentration of half-maximal effect.
SMILES,KB-3-1 tox,SW480 rereplic,KB-V1 MDR tox,ELG1 DNA repair,MCF10A rerep
CC1(C(=O)NCc2ccccc2)CSCC(=O)N1CC(F)(F)F (stereo not given),i,x,i,x,x
O=C(NCC(=O)N1CCN(c2ncccn2)CC1)c1ccccc1OC(F)F,i,-5.9%,i,4.1%,1.7%
NS(=O)(=O)c1ccc(CCNC(=O)C2CCN(S(=O)(=O)c3ccccc3)CC2)cc1,i,-12.8%,i,-1.8%,-3.6%
O=C(Nc1ccc(S(=O)(=O)NC2=NCCCCC2)cc1)c1ccc2ccccc2n1,i,-6.8%,23.1µM*,u,15.2%
Cc1ccc(-c2nnn(CC(=O)N3CCCc4ccccc43)n2)cc1,i,3.3%,i,1.4%,3.4%
CCCCC(CC)CO (stereo not given),i,-68.7%,i,-12.1%,6.8%
CC(=O)Nc1ccc(S(=O)(=O)Oc2cccc(N3C(=O)C4CC=CCC4C3=O)c2)cc1 (stereo not given),i,-3.5%,i,23.1µM*,12.1%
O=Cc1ccccc1OCc1ccc2c(c1)OCO2,u,18.4µM*,i,u,u
Cc1c(-c2nc(N)nc(Nc3ccccc3F)n2)oc2ccccc12,i,u,16.4µM*,u,17.6%
S=c1[nH]nc(-c2cc3c(s2)-c2ccccc2CC3)o1,i,8.2µM*,i,u,u
CC(C)c1nn2c(=O)cc(COC(=O)CNC(=O)c3ccccc3)nc2s1,i,x,u,x,x
Cc1ccc(CNCc2cn[nH]c2-c2ccc(C)cc2)cc1,i,x,i,x,x
CCOC(=O)C1CCN(C(=O)c2ccc3c(=O)n4nc(Nc5ccccc5OC)sc4nc3c2)CC1,i,x,i,x,x
O=C(CC1N=C2c3ccccc3N=C(SCc3cccc(F)c3)N2C1=O)NCc1ccc2c(c1)OCO2 (stereo not given),i,x,u,x,x
COc1ccc(-n2nc3c(N4CCCC(C(=O)NCc5cccc(F)c5)C4)nnc(C)c3c2C)cc1 (stereo not given),i,x,i,x,x
COc1ccccc1NC(=O)CCCCCN1C(=O)c2cccc3cccc(c23)C1=O,i,0.4%,u,u,7.4%
COc1cccc(-c2nc(-c3cccc(C)c3)nc3cc(Cl)ccc23)c1,i,x,i,x,x
Cn1c(CN2CCCCC2)nc2cc(NC(=O)c3ccc(F)cc3)ccc21,u,u,20.6µM*,u,9.0%
Cc1ccc(N2C(N)=C(C#N)C(c3cccs3)C3=C2CC(C)(C)CC3=O)cc1 (stereo not given),u,u,7.31µM*,u,11.8%
Cc1ccc(NC(=O)c2ccccc2NS(=O)(=O)c2ccc(Cl)s2)cc1,10.3µM*,u,7.31µM*,u,9.2µM*
O=C(O)c1ccc(-c2nc(-c3ccccc3)c(-c3ccccc3)[nH]2)cc1,i,-6.9%,u,-3.5%,16.4µM*
COc1ccc(/C=C(\C#N)c2nc(-c3cc(Cl)ccc3OC)cs2)cc1,i,x,i,x,x
COc1ccc(-c2cc(C(=O)N3CCCc4ccccc43)no2)cc1,i,-2.7%,14.6µM*,u,27.4%
COc1ccc(Cc2n[nH]c(=S)n2NC(=O)Nc2ccc(Cl)c(Cl)c2)cc1,i,-3.6%,i,12.0%,17.4%
CSc1ccc(CN(C)Cc2nc3ccccc3c(=O)[nH]2)cc1,i,-2.7%,20.6µM*,u,-2.7%
SMILES,KB-3-1 tox,SW480 rereplic,KB-V1 MDR tox,ELG1 DNA repair,MCF10A rerep
CC1CCc2cc(F)ccc2N1C(=O)CSc1nnc2c(n1)[nH]c1ccc(F)cc12 (stereo not given),i,-3.4%,20.6µM*,4.9%,17.0%
COc1ccc(-c2cc(C(F)(F)F)nc(-n3ccnc3C)n2)cc1,u,-7.5%,20.6µM*,25.9µM*,7.6%
COc1ccc(/C=C/C(=O)c2ccccc2O)cc1CN1CCOCC1,u,u,i,u,u
Cc1ccc2c(c1)N(C(=O)c1ccco1)C(C)(C)c1ssc(=S)c1-2,i,-4.1%,9.2µM*,-24.1%,-5.7%
O=C(NC(=S)NCCO)c1sc2ccccc2c1Cl,i,-16.3%,i,u,23.1%
Cc1cccc(Cn2cc(/C=C/[N+](=O)[O-])c3ccccc32)c1,u,u,i,17.1%,20.6µM*

# Compound activity deposited in PubChem by National Center for Advancing Translational Sciences (NCATS).
